Experiments:
[1] = biological target: T1, Serine/threonine-protein kinase TBK1 (Homo sapiens) (UniProt Q9UHD2); settings: at 1 µM;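 further: values are mean inhibition of TBK1, screened as part of the GSK published kinase inhibitor set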
T1 sequence (whole entry): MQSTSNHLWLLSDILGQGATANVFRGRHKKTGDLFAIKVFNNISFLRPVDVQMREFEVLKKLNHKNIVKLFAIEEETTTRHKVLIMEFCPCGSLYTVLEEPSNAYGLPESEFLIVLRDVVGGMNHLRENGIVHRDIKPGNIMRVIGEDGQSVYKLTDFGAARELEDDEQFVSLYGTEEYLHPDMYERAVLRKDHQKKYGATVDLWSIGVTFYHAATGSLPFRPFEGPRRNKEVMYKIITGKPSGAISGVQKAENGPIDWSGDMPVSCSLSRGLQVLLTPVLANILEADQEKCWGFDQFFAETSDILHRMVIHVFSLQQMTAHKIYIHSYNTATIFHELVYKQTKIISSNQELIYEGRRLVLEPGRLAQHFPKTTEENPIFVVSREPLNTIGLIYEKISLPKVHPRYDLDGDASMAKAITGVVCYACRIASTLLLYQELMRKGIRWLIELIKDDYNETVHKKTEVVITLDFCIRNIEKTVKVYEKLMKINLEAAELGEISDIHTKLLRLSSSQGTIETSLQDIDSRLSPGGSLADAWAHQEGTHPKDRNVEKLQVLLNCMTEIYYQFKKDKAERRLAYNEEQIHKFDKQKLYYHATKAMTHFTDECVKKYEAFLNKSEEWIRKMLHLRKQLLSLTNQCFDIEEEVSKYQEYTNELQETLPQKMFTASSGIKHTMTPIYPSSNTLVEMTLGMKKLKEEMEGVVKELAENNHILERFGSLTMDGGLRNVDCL

[2] = biological target: T2, Testis-specific serine/threonine-protein kinase 1 (Homo sapiens) (UniProt Q9BXA7); settings: at 0.1 µM
T2 sequence (whole entry): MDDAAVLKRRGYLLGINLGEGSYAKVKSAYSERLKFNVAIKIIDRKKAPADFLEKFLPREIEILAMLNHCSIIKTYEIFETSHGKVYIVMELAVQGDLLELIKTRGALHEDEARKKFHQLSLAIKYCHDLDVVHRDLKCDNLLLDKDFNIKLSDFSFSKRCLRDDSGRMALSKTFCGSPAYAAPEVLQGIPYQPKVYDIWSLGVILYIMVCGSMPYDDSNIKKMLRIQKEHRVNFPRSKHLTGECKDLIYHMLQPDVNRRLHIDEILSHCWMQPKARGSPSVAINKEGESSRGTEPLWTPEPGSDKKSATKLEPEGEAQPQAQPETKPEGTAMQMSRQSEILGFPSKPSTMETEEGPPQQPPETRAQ

[3] = biological target: T2, Testis-specific serine/threonine-protein kinase 1 (Homo sapiens); settings: at 1 µM
[4] = biological target: T3, Testis-specific serine/threonine-protein kinase 2 (Homo sapiens) (UniProt Q96PF2); settings: at 0.1 µM
T3 sequence (whole entry): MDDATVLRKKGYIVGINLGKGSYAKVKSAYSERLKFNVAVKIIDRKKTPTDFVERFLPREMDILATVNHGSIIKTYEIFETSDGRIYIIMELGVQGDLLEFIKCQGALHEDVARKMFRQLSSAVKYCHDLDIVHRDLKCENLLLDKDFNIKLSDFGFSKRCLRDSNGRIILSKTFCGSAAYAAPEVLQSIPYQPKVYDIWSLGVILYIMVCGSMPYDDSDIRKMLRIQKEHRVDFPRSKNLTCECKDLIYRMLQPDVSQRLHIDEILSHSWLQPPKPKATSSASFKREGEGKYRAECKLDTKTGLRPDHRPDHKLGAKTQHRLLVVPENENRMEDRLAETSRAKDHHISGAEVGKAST

[5] = biological target: T3, Testis-specific serine/threonine-protein kinase 2 (Homo sapiens); settings: at 1 µM
[6] = biological target: Casein kinase I isoform alpha (Homo sapiens) (UniProt P48729); settings: at 0.1 µM
Sequence of Casein kinase I isoform alpha (Homo sapiens) (P48729 2-337 limits assumed): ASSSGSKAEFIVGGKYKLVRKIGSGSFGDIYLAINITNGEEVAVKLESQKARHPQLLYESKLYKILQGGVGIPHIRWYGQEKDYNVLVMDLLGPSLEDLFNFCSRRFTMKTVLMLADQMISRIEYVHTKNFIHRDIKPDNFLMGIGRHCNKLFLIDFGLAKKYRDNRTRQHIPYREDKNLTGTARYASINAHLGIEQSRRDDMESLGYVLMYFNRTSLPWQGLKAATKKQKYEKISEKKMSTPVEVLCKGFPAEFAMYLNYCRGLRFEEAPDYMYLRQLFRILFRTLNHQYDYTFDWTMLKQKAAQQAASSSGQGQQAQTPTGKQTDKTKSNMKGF

[7] = biological target: Casein kinase I isoform alpha (Homo sapiens) (UniProt P48729); settings: at 1 µM
[8] = biological target: Casein kinase I isoform gamma-1 (Homo sapiens) (UniProt Q9HCP0); settings: at 0.1 µM
Sequence of Casein kinase I isoform gamma-1 (Homo sapiens) (Q9HCP0 whole entry, looked up, canonical isoform): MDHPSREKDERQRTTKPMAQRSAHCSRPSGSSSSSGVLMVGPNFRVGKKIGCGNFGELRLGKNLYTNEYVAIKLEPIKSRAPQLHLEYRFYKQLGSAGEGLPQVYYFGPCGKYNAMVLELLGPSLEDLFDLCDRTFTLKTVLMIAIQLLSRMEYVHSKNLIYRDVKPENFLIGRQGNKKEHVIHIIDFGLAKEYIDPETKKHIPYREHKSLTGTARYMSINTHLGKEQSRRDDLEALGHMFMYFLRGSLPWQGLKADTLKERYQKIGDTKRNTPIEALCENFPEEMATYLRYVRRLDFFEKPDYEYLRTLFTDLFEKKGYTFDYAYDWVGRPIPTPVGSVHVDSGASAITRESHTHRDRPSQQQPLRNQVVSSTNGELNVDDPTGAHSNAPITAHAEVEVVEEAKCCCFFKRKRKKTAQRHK

[9] = biological target: Casein kinase I isoform gamma-1 (Homo sapiens) (UniProt Q9HCP0); settings: at 1 µM
[10] = biological target: Casein kinase I isoform gamma-2 (Homo sapiens) (UniProt P78368); settings: at 0.1 µM
Sequence of Casein kinase I isoform gamma-2 (Homo sapiens) (P78368 whole entry, looked up, canonical isoform): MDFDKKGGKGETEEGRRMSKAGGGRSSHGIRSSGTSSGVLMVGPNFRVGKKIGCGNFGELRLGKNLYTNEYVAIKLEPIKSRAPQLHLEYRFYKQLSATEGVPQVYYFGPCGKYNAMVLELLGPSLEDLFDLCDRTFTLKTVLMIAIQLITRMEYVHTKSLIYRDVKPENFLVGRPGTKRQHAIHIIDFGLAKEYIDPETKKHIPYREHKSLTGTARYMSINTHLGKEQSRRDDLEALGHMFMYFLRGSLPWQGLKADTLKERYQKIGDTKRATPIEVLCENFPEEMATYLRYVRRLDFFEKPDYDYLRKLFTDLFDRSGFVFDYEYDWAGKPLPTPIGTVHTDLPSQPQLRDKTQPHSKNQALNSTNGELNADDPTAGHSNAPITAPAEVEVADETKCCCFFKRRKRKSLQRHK

[11] = biological target: Casein kinase I isoform gamma-2 (Homo sapiens) (UniProt P78368); settings: at 1 µM
[12] = biological target: Casein kinase I isoform gamma-3 (Homo sapiens) (UniProt Q9Y6M4); settings: at 0.1 µM
Sequence of Casein kinase I isoform gamma-3 (Homo sapiens) (Q9Y6M4 whole entry, looked up, canonical isoform): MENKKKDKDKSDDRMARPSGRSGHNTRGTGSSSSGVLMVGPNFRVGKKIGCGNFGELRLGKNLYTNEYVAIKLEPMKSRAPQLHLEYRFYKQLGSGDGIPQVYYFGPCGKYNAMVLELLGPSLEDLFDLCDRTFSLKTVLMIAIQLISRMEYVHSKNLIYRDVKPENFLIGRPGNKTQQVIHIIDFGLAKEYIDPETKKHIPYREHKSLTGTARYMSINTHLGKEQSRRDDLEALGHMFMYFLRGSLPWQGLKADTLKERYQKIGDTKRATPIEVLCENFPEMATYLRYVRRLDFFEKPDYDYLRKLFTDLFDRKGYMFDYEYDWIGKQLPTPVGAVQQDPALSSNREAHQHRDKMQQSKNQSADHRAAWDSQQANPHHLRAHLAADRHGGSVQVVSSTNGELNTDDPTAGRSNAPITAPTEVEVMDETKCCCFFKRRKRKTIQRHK

[13] = biological target: Casein kinase I isoform gamma-3 (Homo sapiens) (UniProt Q9Y6M4); settings: at 1 µM
[14] = biological target: Cyclin-dependent kinase 1 (Homo sapiens) (UniProt P06493); settings: at 0.1 µM
Sequence of Cyclin-dependent kinase 1 (Homo sapiens) (P06493 whole entry, looked up): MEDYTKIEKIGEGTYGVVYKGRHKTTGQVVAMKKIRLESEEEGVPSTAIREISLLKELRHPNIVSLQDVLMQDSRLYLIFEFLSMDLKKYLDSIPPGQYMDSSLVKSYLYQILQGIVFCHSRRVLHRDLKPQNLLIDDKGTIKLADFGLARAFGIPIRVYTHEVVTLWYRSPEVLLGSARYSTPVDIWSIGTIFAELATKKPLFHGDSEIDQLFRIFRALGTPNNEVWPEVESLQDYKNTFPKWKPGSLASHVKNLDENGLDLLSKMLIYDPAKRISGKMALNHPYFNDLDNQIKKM

[15] = biological target: Cyclin-dependent kinase 1 (Homo sapiens) (UniProt P06493); settings: at 1 µM
[16] = biological target: Cyclin-dependent kinase 2 (Homo sapiens) (UniProt P24941); settings: at 0.1 µM
[17] = biological target: Cyclin-dependent kinase 2 (Homo sapiens) (UniProt P24941); settings: at 1 µM
[18] = biological target: Cyclin-dependent kinase 2 (Homo sapiens) (UniProt P24941); settings: at 0.1 µM; remark: listed apart in the source
[19] = biological target: Cyclin-dependent kinase 2 (Homo sapiens) (UniProt P24941); settings: at 1 µM; remark: listed apart in the source
[20] = biological target: CDK3/Cyclin E (Homo sapiens) (UniProt P24864+Q00526); settings: at 0.1 µM;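 further: reported percentages are mean inhibition values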
Sequence of CDK3/Cyclin E (Homo sapiens) (P24864 whole entry, looked up): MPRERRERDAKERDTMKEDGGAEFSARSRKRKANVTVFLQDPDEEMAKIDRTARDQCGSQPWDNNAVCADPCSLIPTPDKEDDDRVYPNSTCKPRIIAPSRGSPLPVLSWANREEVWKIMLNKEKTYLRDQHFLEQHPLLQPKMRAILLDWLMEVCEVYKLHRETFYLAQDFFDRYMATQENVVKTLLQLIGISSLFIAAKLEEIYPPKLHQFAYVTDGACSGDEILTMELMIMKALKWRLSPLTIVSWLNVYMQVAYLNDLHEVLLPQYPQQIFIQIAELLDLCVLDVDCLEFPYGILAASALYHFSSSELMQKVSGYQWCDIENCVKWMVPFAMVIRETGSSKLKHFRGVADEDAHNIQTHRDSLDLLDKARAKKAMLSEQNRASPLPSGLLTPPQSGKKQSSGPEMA
Sequence of CDK3/Cyclin E (Homo sapiens) (Q00526 whole entry, looked up): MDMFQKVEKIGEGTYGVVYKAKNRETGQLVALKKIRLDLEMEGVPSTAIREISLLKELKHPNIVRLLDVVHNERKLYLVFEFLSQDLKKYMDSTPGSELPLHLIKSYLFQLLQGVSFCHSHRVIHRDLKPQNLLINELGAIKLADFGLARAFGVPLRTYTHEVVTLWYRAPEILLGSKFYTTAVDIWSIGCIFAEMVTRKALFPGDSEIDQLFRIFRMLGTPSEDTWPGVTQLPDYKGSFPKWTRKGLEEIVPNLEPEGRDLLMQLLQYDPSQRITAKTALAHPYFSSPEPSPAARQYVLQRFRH

SMILES | inhibition [1] [%] | inhibition [2] [%] | inhibition [3] [%] | inhibition [4] [%] | inhibition [5] [%] | inhibition [6] [%] | inhibition [7] [%] | inhibition [8] [%] | inhibition [9] [%] | inhibition [10] [%] | inhibition [11] [%] | inhibition [12] [%] | inhibition [13] [%] | inhibition [14] [%] | inhibition [15] [%] | inhibition [16] [%] | inhibition [17] [%] | inhibition [18] [%] | inhibition [19] [%] | inhibition [20] [%]
NS(=O)(=O)c1ccc(Nc2cc(-c3ccc(O)c(F)c3)n[nH]2)cc1 | 7.59 | -1.37 | -0.04 | -3.53 | -0.52 | -2.61 | 4.49 | -2 | 0.81 | -1.44 | 2.15 | -3.13 | 4.18 | 10.9 | 51.7 | 53.3 | 78.9 | 59.9 | 86.9 | 9.52
Fc1ccc(-c2ncn(CCCN3CCOCC3)c2-c2ccncc2)cc1 | 0.48 | -0.41 | -0.42 | -1.62 | -0.63 | 2.04 | 5.39 | 0.8 | 1.79 | 1.74 | 0.86 | 0 | -0.19 | 0.43 | 2.72 | 1.19 | 0.72 | 2.29 | 5.92 | 2.27
Fc1ccc(-c2ncn(C3CCNCC3)c2-c2ccnc(Oc3ccc(Oc4ccccc4)cc3)n2)cc1 | 2.57 | 4.18 | 4.2 | 0.94 | 2.4 | 10.7 | 49.6 | 6.35 | 20.6 | 5.54 | 14.6 | 7.8 | 26.3 | 1.88 | 2.92 | 3.49 | 4.28 | 2.95 | 4.3 | -3.73

From ChEMBL document CHEMBL1961873, “Compounds: GSK PKIS; Assays: Nanosyn kinase panel” (2012)
